Data on five compounds can be found in PubChem BioAssay.

The test system of test [1] is PRMT1 (protein arginine N-methyltransferase 1). Put plainly: small molecules binding arginine methyltransferase PRMT1 – biochemical, small-molecule microarray, 635 nm fluorescence, primary screen (AID 1088).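 Note: binding of Prmt1 protein to compounds spotted on small-molecule microarray slides.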 The note with it: higher = more signal.
A short description of test [2]: growth effects on S. cerevisiae YJM789 – YJM789 clinical isolate, OD600, 24 h, basal, primary screen (AID 1089).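 Note: growth of clinical yeast isolate S. cerevisiae YJM 789 seeded 1000 cells per well; test concentration not given here.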 The note with it: higher = more signal, called active from +8 up or from −8 down.
Test [3] in a line: S. pombe growth modifiers, basal conditions – strain 972, OD600, 24 h, no modulator, primary screen (AID 1090).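 Note: basal condition with compound alone and no growth modifier present; test concentration not given here.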 The note with it: S. pombe 972 growth, higher = more signal, called active from +8 up or from −8 down.
Test [4] is described as follows: budding yeast growth modifiers under rapamycin – strain BY4716, OD600, 96 h, primary screen (AID 1091). Note: test concentration not given here. The note with it: S. cerevisiae BY4716 + rapamycin, higher = more signal, called active from +8 up or from −8 down.
Test [5] addresses Torsin-1A-interacting protein 2 (Homo sapiens) (UniProt Q8NFQ8). Put plainly: small molecules binding lysate-expressed LULL1 – cell lysate, human LULL1 lysate, 635/667 nm fluorescence, primary screen (AID 1092).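 Note: probe is lysate of COS7 cells overexpressing human LULL1; score merges per-feature 667 nm fluorescence with signal-to-noise.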 The note with it: small-molecule microarray, hLULL1 lysate binding, 635 nm fluorescence; higher = more signal.
Test [6] in a line: optical density change of DRC41 E. coli – strain DRC41, OD650, 24 h, E. coli filamentation project, primary screen (AID 1093).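 Note: MC1000 strain lacking acrAB efflux and sulA so SOS filamentation is blocked; test concentration not given here.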 The note with it: E. coli DRC41 growth, higher = more signal, called active from +8 up or from −8 down.
Test [7] in a line: probe aLefty2 binding to arrayed compounds – biochemical, biotinylated probe, 635/667 nm fluorescence, primary screen (AID 1094).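 Note: score merges spot fluorescence near 667 nm with spot signal-to-noise ratio.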 The note with it: small-molecule microarray, higher = more signal.
Test [8] relates to Noggin (protein binding on small-molecule microarray). Put plainly: small molecules binding Noggin protein – biochemical, 635/667 nm fluorescence, primary screen (AID 1095).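 Note: score merges 667 nm feature fluorescence with signal to noise over triplicate slides.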 The note with it: 635 nm fluorescence, higher = more signal.
The target of test [9] is Neurogenic locus notch homolog protein 3 (Homo sapiens) (UniProt Q9UM47). Put plainly: small molecules binding NOTCH3 protein – biochemical, 635/667 nm fluorescence, primary screen (AID 1096). The note with it: small-molecule microarray, 635 nm fluorescence, higher = more signal.
Sequence of Neurogenic locus notch homolog protein 3 (Homo sapiens) (Q9UM47 whole entry, looked up): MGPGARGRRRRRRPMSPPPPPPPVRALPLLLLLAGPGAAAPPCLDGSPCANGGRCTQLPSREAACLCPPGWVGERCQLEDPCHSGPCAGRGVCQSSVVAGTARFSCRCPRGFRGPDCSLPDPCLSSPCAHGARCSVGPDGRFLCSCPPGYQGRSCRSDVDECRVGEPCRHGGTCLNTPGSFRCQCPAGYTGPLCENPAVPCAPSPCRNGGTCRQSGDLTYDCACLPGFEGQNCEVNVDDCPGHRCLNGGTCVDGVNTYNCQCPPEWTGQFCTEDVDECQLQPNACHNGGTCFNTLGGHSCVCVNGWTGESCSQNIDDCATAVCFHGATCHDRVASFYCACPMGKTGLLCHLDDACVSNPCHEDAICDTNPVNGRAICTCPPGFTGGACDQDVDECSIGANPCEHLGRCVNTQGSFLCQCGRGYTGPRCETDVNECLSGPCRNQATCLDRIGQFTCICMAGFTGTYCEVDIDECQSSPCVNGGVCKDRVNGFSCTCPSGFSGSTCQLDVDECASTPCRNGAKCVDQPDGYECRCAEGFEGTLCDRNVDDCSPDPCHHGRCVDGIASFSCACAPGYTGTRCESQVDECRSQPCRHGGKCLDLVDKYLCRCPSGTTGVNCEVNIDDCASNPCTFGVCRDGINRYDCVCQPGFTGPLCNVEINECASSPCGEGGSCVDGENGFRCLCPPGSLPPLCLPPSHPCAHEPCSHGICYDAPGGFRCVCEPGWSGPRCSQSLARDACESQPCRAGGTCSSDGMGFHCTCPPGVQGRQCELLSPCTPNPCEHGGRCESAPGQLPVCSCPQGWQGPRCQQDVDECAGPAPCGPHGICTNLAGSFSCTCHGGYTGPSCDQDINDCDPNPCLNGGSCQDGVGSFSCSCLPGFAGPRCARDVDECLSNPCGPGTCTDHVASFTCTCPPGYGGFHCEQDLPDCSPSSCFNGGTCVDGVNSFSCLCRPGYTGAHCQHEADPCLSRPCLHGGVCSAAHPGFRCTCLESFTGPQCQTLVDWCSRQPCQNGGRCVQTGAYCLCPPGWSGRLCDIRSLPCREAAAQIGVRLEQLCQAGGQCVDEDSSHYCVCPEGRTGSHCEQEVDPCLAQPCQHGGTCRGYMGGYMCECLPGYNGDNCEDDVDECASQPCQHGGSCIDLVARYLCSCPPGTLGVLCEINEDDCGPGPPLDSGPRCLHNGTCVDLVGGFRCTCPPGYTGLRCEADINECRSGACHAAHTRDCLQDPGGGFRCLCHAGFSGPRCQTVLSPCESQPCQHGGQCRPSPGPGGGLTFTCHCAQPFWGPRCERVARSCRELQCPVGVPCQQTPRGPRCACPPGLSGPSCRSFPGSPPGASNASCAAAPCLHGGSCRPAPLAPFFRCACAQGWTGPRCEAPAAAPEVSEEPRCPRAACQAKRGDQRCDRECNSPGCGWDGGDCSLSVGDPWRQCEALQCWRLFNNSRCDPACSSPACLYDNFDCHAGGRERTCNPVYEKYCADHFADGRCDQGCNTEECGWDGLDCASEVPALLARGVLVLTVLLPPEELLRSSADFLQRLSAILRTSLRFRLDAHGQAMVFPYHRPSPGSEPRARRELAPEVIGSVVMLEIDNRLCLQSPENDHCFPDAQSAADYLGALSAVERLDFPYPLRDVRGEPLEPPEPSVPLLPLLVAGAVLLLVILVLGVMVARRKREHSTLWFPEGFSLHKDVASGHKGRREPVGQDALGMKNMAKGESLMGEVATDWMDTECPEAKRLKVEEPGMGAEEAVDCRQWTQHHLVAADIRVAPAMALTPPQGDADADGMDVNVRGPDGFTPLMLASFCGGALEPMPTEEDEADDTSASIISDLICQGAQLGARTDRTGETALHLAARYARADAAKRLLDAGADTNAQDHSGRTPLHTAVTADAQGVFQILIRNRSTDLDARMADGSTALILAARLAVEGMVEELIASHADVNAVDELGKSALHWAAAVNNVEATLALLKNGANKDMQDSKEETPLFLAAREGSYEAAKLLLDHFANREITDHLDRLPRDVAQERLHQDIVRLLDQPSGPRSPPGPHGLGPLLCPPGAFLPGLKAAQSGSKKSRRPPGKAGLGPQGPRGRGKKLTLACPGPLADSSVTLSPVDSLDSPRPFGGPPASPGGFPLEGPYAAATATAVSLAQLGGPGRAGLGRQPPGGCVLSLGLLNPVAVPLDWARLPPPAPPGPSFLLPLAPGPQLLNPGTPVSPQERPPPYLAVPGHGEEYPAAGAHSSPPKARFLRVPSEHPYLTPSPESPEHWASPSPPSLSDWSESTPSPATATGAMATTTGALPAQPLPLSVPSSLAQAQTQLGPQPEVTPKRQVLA
A short description of test [10]: probe aEGFR binding to arrayed compounds – biochemical, biotinylated probe, 635/667 nm fluorescence, primary screen (AID 1097).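 Note: probe is a biotinylated anti-EGFR antibody binding compounds printed on slides; score combines fluorescence near 667 nm and signal to noise of each spot.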 The note with it: small-molecule microarray, higher = more signal.
The subject of test [11] is Plasmodium falciparum Sir2 (PF13_0152, Sir2A). Put plainly: Plasmodium falciparum Sir2A binding compounds – biochemical, small-molecule microarray, 635 nm fluorescence, primary screen (AID 1098).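 Note: score merges spot fluorescence intensity with its signal-to-noise ratio.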 The note with it: fluorescence 635 nm, higher = more signal.
Test [12] in a line: probe aDKK1 binding to arrayed compounds – biochemical, biotinylated probe, 635/667 nm fluorescence, primary screen (AID 1099).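 Note: score merges 667nm spot fluorescence with signal to noise across triplicate slides; reference of the scale not given here.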 The note with it: small-molecule microarray, higher = more signal.
Test [13] is described as follows: probe aCHRDL2 binding to arrayed compounds – biochemical, biotinylated probe, 635/667 nm fluorescence, primary screen (AID 1100). The note with it: small-molecule microarray, higher = more signal.
Test [14] can be described thus: change in splice reporter luminescence, either direction, cell-based, HEK293, spliceosome inhibition project, primary screen (AID 1101).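 Note: HEK293 cells carrying a splicing-competent luciferase reporter gene; test concentration not given here.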 The note with it: HEK293 splicing luciferase reporter, 24 h, higher = more signal, called active from +8 up or from −8 down. (In general: In a reporter assay the amount or activity of a reporter protein is the signal.)
In test [15] the target is Fibroblast growth factor 10 (Homo sapiens) (UniProt O15520). Put plainly: compounds binding fibroblast growth factor 10 – biochemical, small-molecule microarray, 635 nm fluorescence, primary screen (AID 1102). The note with it: FGF10 binding, fluorescence 635 nm, higher = more signal.
Sequence of Fibroblast growth factor 10 (Homo sapiens) (O15520 whole entry, looked up): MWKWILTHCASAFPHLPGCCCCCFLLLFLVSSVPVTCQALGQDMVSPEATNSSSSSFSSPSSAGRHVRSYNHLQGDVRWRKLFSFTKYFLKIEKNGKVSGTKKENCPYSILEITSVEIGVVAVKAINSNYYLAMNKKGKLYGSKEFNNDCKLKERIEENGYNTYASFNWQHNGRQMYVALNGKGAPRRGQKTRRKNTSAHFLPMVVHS
Test [16] deals with glycogen synthase kinase-3 (GSK3A per assay name; protocol says GSK3B). Put plainly: compounds binding glycogen synthase kinase-3 – biochemical, small-molecule microarray, 635 nm fluorescence, GSK3A, primary screen (AID 1103). Note: the record names both GSK3A and GSK3B. The note with it: fluorescence 635 nm, higher = more signal.
For test [17], the target named is Epidermal growth factor receptor (Homo sapiens) (UniProt P00533). Put plainly: compounds binding epidermal growth factor receptor – biochemical, small-molecule microarray, 635 nm fluorescence, primary screen (AID 1104).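 Note: score merges 667 nm emission intensity with spot signal to noise over triplicate slides.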 The note with it: EGFR binding, higher = more signal.
Sequence of Epidermal growth factor receptor (Homo sapiens) (P00533 whole entry, looked up): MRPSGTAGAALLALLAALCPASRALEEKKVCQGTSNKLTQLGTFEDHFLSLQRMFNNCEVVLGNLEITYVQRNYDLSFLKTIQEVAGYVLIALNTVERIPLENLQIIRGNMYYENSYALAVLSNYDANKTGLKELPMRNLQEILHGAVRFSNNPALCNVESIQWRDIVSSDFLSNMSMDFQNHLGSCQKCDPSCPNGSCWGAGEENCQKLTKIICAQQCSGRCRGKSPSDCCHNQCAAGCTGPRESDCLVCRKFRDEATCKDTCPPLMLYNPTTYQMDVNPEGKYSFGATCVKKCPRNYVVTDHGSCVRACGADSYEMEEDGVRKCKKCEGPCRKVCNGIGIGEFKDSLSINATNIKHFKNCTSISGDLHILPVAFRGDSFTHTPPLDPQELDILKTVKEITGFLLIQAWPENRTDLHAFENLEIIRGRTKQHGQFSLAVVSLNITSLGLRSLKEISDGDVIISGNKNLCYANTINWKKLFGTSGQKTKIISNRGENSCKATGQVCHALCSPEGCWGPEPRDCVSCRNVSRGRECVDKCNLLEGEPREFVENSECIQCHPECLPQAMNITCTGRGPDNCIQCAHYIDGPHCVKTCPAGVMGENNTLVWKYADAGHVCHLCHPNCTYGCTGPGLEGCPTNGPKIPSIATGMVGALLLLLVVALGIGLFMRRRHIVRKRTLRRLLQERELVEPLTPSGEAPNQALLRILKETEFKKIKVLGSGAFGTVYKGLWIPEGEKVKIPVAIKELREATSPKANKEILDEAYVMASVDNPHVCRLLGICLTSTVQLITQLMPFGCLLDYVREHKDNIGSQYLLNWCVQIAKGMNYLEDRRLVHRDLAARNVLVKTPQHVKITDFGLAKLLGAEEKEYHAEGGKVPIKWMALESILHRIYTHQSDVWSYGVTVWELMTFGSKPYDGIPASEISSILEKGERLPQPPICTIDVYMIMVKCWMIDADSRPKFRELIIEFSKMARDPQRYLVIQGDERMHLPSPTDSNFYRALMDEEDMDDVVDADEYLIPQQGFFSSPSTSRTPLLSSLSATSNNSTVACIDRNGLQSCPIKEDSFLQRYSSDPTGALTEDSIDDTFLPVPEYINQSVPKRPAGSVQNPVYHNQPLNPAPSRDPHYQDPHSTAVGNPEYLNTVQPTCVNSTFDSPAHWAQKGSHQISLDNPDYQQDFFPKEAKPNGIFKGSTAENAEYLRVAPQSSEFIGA
Test [18] has as its target Follistatin-related protein 3 (Homo sapiens) (UniProt O95633). Put plainly: compounds binding follistatin-related protein 3 – biochemical, small-molecule microarray, 635 nm fluorescence, primary screen (AID 1105).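 Note: score merges emission near 667 nm and signal to noise per printed spot across three slides.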 The note with it: FSTL3 binding, higher = more signal.
Test [19] has as its target Dickkopf-related protein 1 (Homo sapiens) (UniProt O94907). Put plainly: small molecules binding DKK1 protein – biochemical, small-molecule microarray, 635 nm fluorescence scan, primary screen (AID 1106).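 Note: score merges emission near 667 nm with signal to noise over three replicate slides.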 The note with it: higher = more signal.
For test [20], the system named is Inhibin beta A chain (activin A). Put plainly: small molecules binding activin A – biochemical, small-molecule microarray, 635 nm fluorescence scan, primary screen (AID 1107).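 Note: mouse activin A protein probed at 4.33 µg/mL on printed slides; score merges bound-protein fluorescence near 667 nm with spot signal-to-noise.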 The note with it: INHBA, higher = more signal.

Activity calls are given as the source filed them.

Sequence of Follistatin-related protein 3 (Homo sapiens) (O95633 whole entry, looked up): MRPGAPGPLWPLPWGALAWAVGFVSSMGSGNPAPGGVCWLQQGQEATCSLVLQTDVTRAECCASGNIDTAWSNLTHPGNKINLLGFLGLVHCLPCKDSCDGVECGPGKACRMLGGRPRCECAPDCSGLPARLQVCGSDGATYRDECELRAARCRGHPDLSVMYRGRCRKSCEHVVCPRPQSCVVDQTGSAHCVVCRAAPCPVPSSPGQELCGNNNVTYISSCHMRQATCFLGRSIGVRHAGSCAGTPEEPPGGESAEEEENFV
Sequence of Dickkopf-related protein 1 (Homo sapiens) (O94907 whole entry, looked up): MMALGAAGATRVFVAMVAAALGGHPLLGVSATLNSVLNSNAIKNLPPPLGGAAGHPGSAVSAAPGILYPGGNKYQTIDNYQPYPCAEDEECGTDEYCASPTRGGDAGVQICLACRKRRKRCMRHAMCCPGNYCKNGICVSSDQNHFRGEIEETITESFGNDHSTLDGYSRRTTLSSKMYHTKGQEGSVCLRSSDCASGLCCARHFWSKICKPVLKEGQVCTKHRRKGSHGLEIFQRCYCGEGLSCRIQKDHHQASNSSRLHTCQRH
Sequence of Torsin-1A-interacting protein 2 (Homo sapiens) (Q8NFQ8 whole entry, looked up): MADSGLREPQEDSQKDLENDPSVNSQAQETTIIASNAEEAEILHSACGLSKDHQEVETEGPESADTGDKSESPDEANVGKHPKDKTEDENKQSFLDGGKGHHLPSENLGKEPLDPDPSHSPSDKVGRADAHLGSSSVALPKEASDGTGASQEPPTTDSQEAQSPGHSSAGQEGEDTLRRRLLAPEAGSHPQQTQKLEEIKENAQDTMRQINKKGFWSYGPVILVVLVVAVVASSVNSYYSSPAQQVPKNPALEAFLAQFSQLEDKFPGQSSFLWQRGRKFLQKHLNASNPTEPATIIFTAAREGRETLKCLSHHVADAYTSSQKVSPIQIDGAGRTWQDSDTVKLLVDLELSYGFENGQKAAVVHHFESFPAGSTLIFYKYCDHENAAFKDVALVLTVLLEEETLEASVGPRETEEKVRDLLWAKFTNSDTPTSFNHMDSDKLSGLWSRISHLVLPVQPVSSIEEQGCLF

In the case of `C=C[C@H]1C(C(=O)OCC)=CC[C@@H](c2ccccc2)N1S(=O)(=O)c1ccc(C)cc1`, the composite z-score in test [1] was 0.895; in test [5], 2.94; in test [7], 0.174; in [8], 0.705; in test [9], 1.13; in [10], -0.0531. For the same compound, the composite z-score in test [11] is 1.05; in [12] it was 0.158; in test [13] it was 0.587; in test [15], 0.922; in [16], 1.3; in [17] it was 0.224. Besides, the composite z-score came out at 1.11 in test [18], 0.0288 in [19] and 1.34 in test [20]. The z-score in test [2] was 0.293 (inactive); in test [3], 1.12 (inactive); in test [4], 1.86 (inactive); in [6] it was -0.558 (inactive); in [14], -2.78 (inactive).
Regarding `COCCOC(=O)N1C(=O)[C@@]2(c3cc(C#CC4(O)CCCCCC4)ccc31)[C@H](C(=O)N1CCc3cc(OC)c(OC)cc3C1)[C@H]1C(=O)O[C@H](c3ccccc3)[C@H](c3ccccc3)N1[C@@H]2c1ccc(OCCO)cc1`, the composite z-score is 1.54 in [1]; 2.03 in [5]; -0.0585 in test [7]; 1.3 in test [8]; 1.09 in test [9]; -0.0234 in [10]. The composite z-score was 0.868 in test [11]; -0.208 in test [12]; -0.219 in test [13]; 0.891 in test [15]; 1.3 in [16]; 0.626 in test [17]. In addition, the composite z-score is 1.04 in [18], 0.95 in [19] and 0.25 in test [20]. Besides, the z-score in test [2] was 1.98 (inactive); in test [3], 0.932 (inactive); in test [4] it was 4.4 (inactive); in [6] it was 0.0446 (inactive); in test [14], 0.058 (inactive).
On to `COc1ccc([Si](C)(C)[C@@H]2[C@@H](CCO)O[C@]3(C(=O)N(Cc4ccccc4)c4ccc(NC(=O)[C@H](C)O)cc43)[C@H]2C)cc1`, for which the composite z-score in [1] was 1.54; in [5], 2; in test [7] it was -0.0766; in [8], 1.25; in test [9], 1.05; in [10], -0.067. In addition, the composite z-score in test [11] was 0.728; in [12] it was -0.106; in test [13], -0.147; in [15], 0.867; in [16], 1.29; in test [17] it was 0.778. Besides, the results for the composite z-score in test [18], in test [19] and in test [20] were 1.14, 0.43 and -0.159, respectively. For the same compound, the z-score in [2] was 2.85 (inactive); in [3], 0.386 (inactive); in test [4], 7.41 (inactive); in [6] it was 0.655 (inactive); in test [14], -1.75 (inactive).
As to `C=CC[C@@]1(C(=O)NCCCOC)N=C(c2ccc(OCCCO)cc2)O[C@@H]1c1ccccc1`, the composite z-score in [1] is 1.24; in test [5], 3.37; in [7] it was 0.211; in test [8], 0.0729; in test [9], -0.741; in [10] it was 0.0353. In addition, the composite z-score was 1.7 in test [11]; 2.31 in [12]; 1.36 in test [13]; 0.311 in test [15]; 0.326 in test [16]; -0.848 in test [17]. Also, the values for the composite z-score in [18], in test [19] and in [20] were -0.439, -0.666 and 0.923, respectively. Besides, the z-score in [2] was -3.84 (inactive); in test [3], -1.61 (inactive); in [4], -0.725 (inactive); in test [6] it was 0.734 (inactive); in test [14] it was -1.39 (inactive).
As to `CCCCCN1CC=CC23O[C@@H]4/C=C\CCC(C)OC(=O)C4[C@H]2C(=O)N(C(CO)C(C)C)[C@@H]3C1=O` (stereo not given in full), the composite z-score in test [1] is 0.0839; in test [5] it was 2.1; in test [7], -0.506; in test [8] it was -0.087; in test [9], 0.165; in test [10] it was -0.14. Moreover, the composite z-score was 1.63 in [11]; -0.612 in test [12]; -0.288 in test [13]; 0.0694 in [15]; -0.169 in [16]; -0.538 in [17]. Further, the results for the composite z-score in [18], in test [19] and in test [20] were 0.0876, -0.543 and 1.18, respectively. Also, the z-score in [2] was -0.646 (inactive); in test [3], -0.957 (inactive); in [4], -1.02 (inactive); in [6], 1.5 (inactive); in test [14], 0.139 (inactive).
